33 molecules from PubChem BioAssay (NCI) can be followed below.

Structures are written as SMILES. This is part of a sample that, as a whole, favours compounds with a hit. Of some 83,000 tested, about 20% had one in any assay.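 Growth was measured after 48 h exposure to one concentration of compound in 96-well plates. Values under 10 count as active.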 Unmarked numbers belong to inactive results. Active and inactive are the calls of the source.

This test deals with DU-145 prostate. Nature of the test: NCI-60 one-dose screen, 48 h (100 = growth as untreated, 0 = no growth, -100 = all killed). The settings on record: 10 µM unless noted.
As for `CCCC(=O)CC(C)=O.CCCC(=O)CC(C)=O.[Cu]`, the growth is 110%.
As for `COc1cc(C(C)n2cc(-c3ccccc3)nn2)ccc1OC1CCCCC1` (stereo not drawn), the growth was 84.3%.
`NC1(N2SC(S)=C3CCCC=C32)CCCCC1`: the growth was 98.3%.
On to `CCN1CCN(c2cc(C)c3cc(NC(=O)c4ccc(OC)c(OC)c4)ccc3n2)CC1`, for which the growth is 34.5%.
Turning to `CC(C)[C@H](NC(=O)Cn1cc(C(=O)O)nn1)C(=O)O`, the growth was 114%.
Regarding `C=C[C@@H]1CCC/C=C/[C@@H]2C[C@H](O)C[C@H]2[C@H](O)/C=C/C(=O)O1`, the growth was 21.1%.
In the case of `Cc1ccc(CN2CCC(C(=O)Nc3ccc(-c4cc5ccccc5[nH]4)cc3)CC2)o1`, the growth is 60.2%.
With `O=C(Nc1ccc(N2CCNCC2)cc1)c1[nH]ncc1Nc1cc(Oc2ccccc2)ncn1`, the growth was 15.9%.
With `CN1C(=O)N(C)C2C1NN=c1s/c(=C\c3ccc([N+](=O)[O-])cc3)c(=O)n12` (stereo not drawn), the growth is 77.4%.
Consider `COc1cccc2cc(N(C)c3nc(C)nc4ccsc34)ccc12`, for which the growth was -4.03% (active).
Turning to `COc1cc(/C=C2\CCC/C(=C\c3cc(CN4CCCCC4)c(O)c(OC)c3)C2=O)cc(CN2CCCCC2)c1O`, the growth was 83.1%.
`CCOC(=O)C1=C(C)N=c2s/c(=C\c3ccccc3O)c(=O)n2C1c1ccc(OC)c2ccccc12` (stereo not drawn): the growth is 43.5%.
The figure for `CCN1C(=O)N(CC)C2Nn3c(s/c(=C4\C(=O)N(C(C)C)c5ccccc54)c3=O)=NC21` (stereo not drawn) is 38%; for `Cc1c(-c2csc(-n3nc(C(F)(F)F)cc3C(F)(F)F)n2)no[n+]1[O-]` it is 105%.
With `CC1(O)COCCCCOc2c(CN)cccc2NC(=O)c2nc(cnc2N)-c2ccc(cc2)S(=O)(=O)C(C)(C)C1` (stereo not drawn), the growth is -73.4% (active).
In the case of `COc1nc2c(c(=O)n1C)N=C1c3ccccc3C(=O)C1C(c1ccccc1)N2` (stereo not drawn), the growth was 94.6%.
As to `CS(=O)(=O)Nc1ccc(C(=O)NC(C(=O)NO)c2ccc(-c3cccc(F)c3)cc2)cc1` (stereo not drawn), the growth is 83.5%.
As to `COc1cc(C(=O)Nc2ccc(-c3nc4ccccc4[nH]3)cc2)cc(OC)c1OC`, the growth was 87.9%.
For the molecule `Fc1ccc(Oc2ccc(Nc3ncnc4onc(-c5ccccc5)c34)cc2)cc1`, the growth is 95.2%.
The figure for `CC1=C(CC(=O)c2cccc([N+](=O)[O-])c2)C(=O)c2ccccc2C1=O` is -57% (active); for `COc1ccc(Cn2cc(Cn3c(=O)c(-c4nc5ccccc5[nH]4)cc4ccccc43)nn2)c(OC)c1OC` it is -59.6% (active); for `COc1ccc(Cn2c(Br)c3c(c2Br)-c2nc(N)sc2CC3)cc1` it is 57%.
Turning to `O=C(N/N=C/c1ccccc1O)C(=O)Nc1ccc(F)cc1`, the growth is 46.5%.
In the case of `COc1cc(/C=C2\CN(C)C/C(=C\c3cc(CN4CCCC4)c(O)c(OC)c3)C2=O)cc(CN2CCCC2)c1O`, the growth was 60.8%.
`CCOC(=O)c1cnc2c(C)cccc2c1Nc1ccc(C(C)=O)cc1`: the growth was 22%.
In the case of `COc1cc(C(=O)O/N=C(\N)Cc2cccc3ccccc23)cc(OC)c1OC`, the growth is 47.5%.
Turning to `Nc1ncnc(N)c1NC(=O)c1ccc(OCc2ccccc2)cc1`, the growth was 111%.
Turning to `CCOC(=O)c1sc(-c2ccc(OS(=O)(=O)c3cccs3)c(C=O)c2)nc1C`, the growth was 8.94% (active).
Consider `O=c1oc2ccc(F)cc2c(=O)n1-c1ccc(Cl)cc1F`, for which the growth is 17.1%.
Regarding `Nc1ccc(-n2c(=O)oc3ccc(Cl)cc3c2=O)c(Cl)c1`, the growth was 9.79% (active).
`c1ccc(-c2ccc(-c3nc4ccccc4[nH]3)cc2)cc1`: the growth is 95.2%.
As to `COc1ccc(-c2nc(-c3ccccn3)c(-c3ccccn3)n2CC(C)C)cc1OC1CCCC1`, the growth was 28.7%.
As to `CN(C)c1ccc(N=Cc2ccc(N3CCOCC3)cc2)cc1`, the growth was 99.6%.
